PostGolgi ctrl = growth of the yeast control strain, post-Golgi counter-screen; AID 738; efflux-deficient yeast background strain, growth absorbance A615, 16 h; 98,000 compounds, 5% hits; inhibition, % at 10 µM
PostGolgi yeast = growth inhibition of a yeast mutant, post-Golgi transport screen. inhibition, % at 10 µM. post-Golgi transport phenotypic cell assay. AID 739. 98,000 compounds, 0.9% hits;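 further: yeast cells grown in 1536-well plates; yeast grown about 18 h at 30C before absorbance read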
CYP2C19 inh = inhibitors of human CYP2C19; P33261; CYP2C19 Supersomes, luciferin-H EGE luminescence, 30 min; inhibition, % at 5 µM; AID 778; 96,000 compounds, 21% hits;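 active means CYP2C19 inhibition above a set limit at 5 µM in the primary screen, cut at about 50% in these data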;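 further: plate controls were negative control wells for no effect and 2.5 mM tranylcypromine positive control for full effect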
Target sequence (P33261 whole entry, looked up): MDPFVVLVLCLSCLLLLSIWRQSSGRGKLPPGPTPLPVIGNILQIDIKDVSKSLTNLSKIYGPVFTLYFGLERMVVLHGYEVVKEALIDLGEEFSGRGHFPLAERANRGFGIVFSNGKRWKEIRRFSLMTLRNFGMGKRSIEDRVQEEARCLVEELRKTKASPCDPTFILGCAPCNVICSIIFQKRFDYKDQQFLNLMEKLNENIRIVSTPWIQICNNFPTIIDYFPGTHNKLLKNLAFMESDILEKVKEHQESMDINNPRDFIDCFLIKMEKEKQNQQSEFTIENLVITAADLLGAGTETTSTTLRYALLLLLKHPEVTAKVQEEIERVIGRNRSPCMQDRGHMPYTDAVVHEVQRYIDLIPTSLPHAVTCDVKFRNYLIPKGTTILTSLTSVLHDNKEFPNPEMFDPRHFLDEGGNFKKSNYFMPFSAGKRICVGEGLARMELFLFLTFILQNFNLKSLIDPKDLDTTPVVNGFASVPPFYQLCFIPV
CYP2C9 act = activators of human CYP2C9. recombinant CYP2C9, luciferin-H conversion, luminescence; stronger effect = higher value; factor 1 = untreated enzyme, 0 = blocked. activation factor at 5 µM. 96,000 compounds, 1.4% hits. P11712. AID 1024;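 active means activation factor of 2 or more for CYP2C9 at a 5 µM dose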;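 further: 0 = sulfaphenazole-blocked wells and 1 = vehicle-only wells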
CYP2C9 inh = human CYP2C9 inhibition | P11712 | CYP2C9 Supersomes, luciferin-H conversion, luminescence | inhibition, % at 5 µM | 96,000 compounds, 20% hits;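 active means blocking of liver enzyme CYP2C9 beyond about 50% at 5 µM, limit read from the data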
CYP2C19 act = activators of human cytochrome P450 2C19; AID 1025; activation factor at 5 µM; 96,000 tested, under 10 active; recombinant CYP2C19, luciferin-H EGE luminescence; stronger effect = higher value; 0 = fully inhibited enzyme, 1 = untreated enzyme; P33261;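 active means activation factor of at least 2 at 5 µM in the primary screen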;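 further: 0 = wells with 2.5 mM tranylcypromine and 1 = vehicle-only wells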
The depositor's hits bear a star. Hits are enriched below; roughly 32% of the tested compounds scored in any of these assays. Unless noted, no stated cut-off is given here; in the data, active means inhibition above about 30%; inactive means the rest.

SMILES	PostGolgi ctrl	PostGolgi yeast	CYP2C19 inh	CYP2C9 act	CYP2C9 inh	CYP2C19 act
CCc1ccc(C(C)NC(=O)C2(C)CC2(Br)Br)cc1 (stereo not given)	-3.0	-5.4	90.4*	0.3	71.0*	0.1
CC(C)(C)c1ccc(OCCNC(=O)c2ncn[nH]2)cc1	3.2	13.2	75.1*	0.5	53.4*	0.2
Cc1csc(NC(=O)c2c(O)c3c(n(CC(C)C)c2=O)CCCC3)n1	25.8	-4.2	14.5	0.5	51.4*	0.9
CC(=O)Nc1ccc(Oc2ncccn2)c(Cl)c1	16.3	0.3	11.4	1	-3.8	0.9
Cc1ccc2[nH]c(=O)c(C(c3nnnn3CC3CCCO3)N3CCOCC3)cc2c1 (stereo not given)	4.8	2.5	-1.4	1	-0.6	1
Cn1c2c(c(=O)[nH]c1=O)C(NC(=O)c1ccco1)(C(F)(F)F)C(=O)N2 (stereo not given)	-3.0	1.5	-1.6	1	1.1	1
CSc1nc(N2CCOCC2)c2c(c1C#N)CCCCC2	23.1	-7.9	47.1	0.2	78.6*	0.5
CCCCC(=O)Nc1nnc(SCC(=O)N2CCN(c3ccccc3OC)CC2)s1	-8.4	-1.2	5.6	1	2.5	0.9
CCCN(CCC)CCCNc1ccc2nnc(-c3ccc(F)cc3)n2n1	-9.4	-9.1	8.9	1	2.6	0.9
COc1ccc(NC2=C(C)C(=O)CC2)cc1	45.8*	-4.0	12.8	0.8	19.0	0.9
COc1nc(OC)nc(N2CCC(C(=O)NCC3CCCCC3)CC2)n1	2.1	-4.4	1.0	1.4	-39.3	1
O=C(O)CSc1nnc(Cn2cnc3ccccc32)n1CCc1ccccc1	-1.6	4.9	-2.4	0.9	13.0	1
C/C(Cc1ccccc1)=N\NC(=O)CCCCCC(=O)N/N=C(\C)Cc1ccccc1	-1.2	-4.1	57.0*	0.9	10.2	0.4
Cc1nn(Cc2ccccc2)c(C)c1NC(=O)CSc1nc(C2CC2)nc2c1cnn2-c1ccccc1	-8.6	-6.7	10.9	0.4	64.1*	0.9
C=CCNC(=O)c1onc(CSc2ccccc2C)c1C(=O)O	6.0	-4.2	4.4	0.5	45.9	1
CC(C)(C)NC(=O)CSc1nccn1Cc1ccccc1	4.5	-8.3	44.4	0.9	12.5	0.6
CN(C)c1ccc(C(=O)OCC(=O)Nc2ccc(S(N)(=O)=O)cc2)cc1	4.7	-3.7	1.2	0.9	9.2	1
CCCCN1C(=O)/C(=C2\SC(N3CCCCC3)=NC2=O)c2ccccc21	40.3*	0.0	52.7*	0.1	90.1*	0.5
Cc1ccc(C(C)C)cc1C(=O)CC1(O)C(=O)N(C)c2ccccc21 (stereo not given)	-6.7	8.9	66.4*	0.4	59.2*	0.3
O=C1CCCc2c1cc(C(=O)NCCCN1CCOCC1)c(=O)n2-c1ccc(Cl)cc1	6.1	0.8	7.5	1	3.6	0.9
Fc1ccc(Nc2ncnc3sc4c(c23)CCC4)cc1	40.0*	-4.8	88.5*	0.4	61.0*	0.1
c1cc(N2CCCC2)ccc1C(c1nnnn1C1CCCCC1)N1CCOCC1 (stereo not given)	5.2	-7.2	39.8	0.6	43.6	0.6
CCOc1cc(C(=O)OCC(=O)c2c(N)n(C)c(=O)n(C)c2=O)cc(OCC)c1OCC	9.8	-2.2	16.2	0.6	41.6	0.8
CC1(C)Cn2c(nnc2-c2cccc(O)c2)S1	0.6	-6.9	16.7	0.9	10.3	0.8
O=C(OCc1cn(-c2ccc(Cl)cc2)nn1)c1ccccc1	5.6	0.2	43.1	1.2	-15.5	0.6
SMILES	PostGolgi ctrl	PostGolgi yeast	CYP2C19 inh	CYP2C9 act	CYP2C9 inh	CYP2C19 act
COCCn1nnnc1C(c1cc2ccc(C)cc2[nH]c1=O)N(Cc1ccco1)Cc1cccs1 (stereo not given)	-5.0	13.6	47.4	0.3	69.7*	0.5
COc1ccc(OC)c(-c2cc(C(=O)N3CCCc4ccccc43)no2)c1	37.0*	-2.3	44.2	0.9	5.0	0.6
CCC1(CC)Cc2ccccc2C(=C(C#N)C#N)N1	14.9	19.1	22.7	0.8	15.3	0.8
CCc1ccc(NC(=O)c2noc3c2CCc2ccccc2-3)cc1	-5.4	27.9	4.3	2.1*	-112.1	1
COc1ccccc1-n1c(CNC(=O)COc2ccccc2)n[nH]c1=S	-3.0	-3.5	33.4	1.1	-8.7	0.7
Cc1ccc(C(=O)CSc2nc3cc(S(=O)(=O)N4CCOCC4)ccc3o2)cc1	38.5*	-7.5	10.7	0.2	82.4*	0.9
O=c1cc(-c2ccccc2)[nH]n1-c1ccc([N+](=O)[O-])cc1	-0.8	0.7	17.0	0.9	6.1	0.8
COc1ccc(C2=NCC(CSc3nnnn3C)S2)cc1 (stereo not given)	13.2	2.9	14.6	0.9	5.2	0.9
Cc1cc(NC(=O)CSc2nc3ccccc3c(=O)n2C(C)c2ccccc2)no1 (stereo not given)	9.3	3.8	82.4*	0.9	14.3	0.2
COC(=O)NCC12CC3CC(C1)CC(CNC(=O)OC)(C3)C2	33.5*	0.0	37.5	1.1	-12.9	0.6
COCCNC(=O)c1ccccc1NC(=O)COc1ccccc1	-0.3	-2.2	-0.6	0.5	46.3	1
Cc1ccc2nc(-c3ccncc3)cc(-c3ccccc3)c2c1	41.7*	7.1	17.0	0.6	36.1	0.8
CCCn1c2c(c(O)c(C(=O)Nc3ncccc3C)c1=O)CCCC2	43.4*	-2.1	6.3	0.6	35.3	0.9
O=C(CN1C(=O)c2ccccc2S1(=O)=O)Nc1ccc(S(=O)(=O)N2CCCCC2)cc1	12.4	-15.7	3.2	0.4	61.6*	1
CCOc1ccc2[nH]c(=O)c(CN(CC3CCCN3CC)C(=O)NCc3ccccc3)cc2c1 (stereo not given)	1.8	0.7	19.2	0.8	19.6	0.8
CCS(=O)(=O)N1Cc2ccccc2CC1C(=O)N1CCN(c2cccc(C)c2C)CC1 (stereo not given)	2.1	9.2	63.8*	0.4	58.4*	0.4
COc1cccc(-n2c(SCC(N)=O)nc3c([nH]c4ccccc43)c2=O)c1	3.7	-3.1	2.9	0.5	51.6*	1
C=CCNCC(=O)NN=C(c1ccccc1)c1ccccc1	-8.2	7.9	20.2	0.9	9.3	0.8
COC(=O)CC/C(C)=N\Nc1ccc([N+](=O)[O-])cc1[N+](=O)[O-]	13.8	-3.3	8.3	0.9	10.5	0.9

Screening results deposited in PubChem by several laboratories.
